Most compounds without a hit are left out; they make up all but 4.7% or so of the library.
TRHR ag – TRH receptor (human) agonism; TRHR cells, calcium flux fluo-8, FDSS agonist mode; hit rate 0.18% among 360,000; activation, % at 2 µM; note: 0% is about no effect
Target sequence (P34981 whole entry, looked up): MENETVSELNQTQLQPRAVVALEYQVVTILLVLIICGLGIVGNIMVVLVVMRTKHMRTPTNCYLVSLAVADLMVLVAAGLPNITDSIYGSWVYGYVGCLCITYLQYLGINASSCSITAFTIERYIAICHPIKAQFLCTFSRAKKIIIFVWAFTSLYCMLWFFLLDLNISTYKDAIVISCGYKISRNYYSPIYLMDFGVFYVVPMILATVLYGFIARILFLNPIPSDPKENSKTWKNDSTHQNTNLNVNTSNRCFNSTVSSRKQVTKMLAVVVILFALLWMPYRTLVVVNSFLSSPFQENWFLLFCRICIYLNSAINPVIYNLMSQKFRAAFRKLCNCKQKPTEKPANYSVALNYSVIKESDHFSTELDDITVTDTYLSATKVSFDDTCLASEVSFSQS
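Agonist-mode FDSS calcium read (Ex 480/Em 530, 1 s cycles) in 1536-well TRHR cells with fluo-8 dye, after 10-cycle baseline and 23 nL compound addition; TRH at EC20 (10 nM final) added afterwards for the enhancer phase.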
TRHR PAM – allosterically enhances the human TRH receptor | TRHR cells, fluo-8 calcium fluorescence, EC20 TRH enhancement | hit rate 0.66% among 360,000 | enhancement, % at 2 µM | P34981; in the data active = enhancement above about 30%; note: 0% is about no effect
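TRHR-expressing cells loaded with fluo-8 calcium dye were read kinetically (ex 480/em 530) during compound addition, then stimulated with an EC20 of TRH (10 nM final). Enhancement of the Gq-mediated intracellular calcium response was scored.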
D1 potentiator – enhances dopamine response at the human D1 receptor; P21728; HEK293 TREx D1 cells, calcium flux, dopamine EC20 potentiation; potentiation, % at 10 µM; hit rate 0.036% among 360,000; in the data active = potentiation above about 30%; note: 0% is about no effect
D1 antag – human D1 dopamine receptor antagonism; AID 504652; activity change, negative = inhibition, % at 10 µM; hit rate 3.2% among 360,000; HEK293 TREx D1 cells, calcium flux, dopamine EC80; hits give low values; P21728; in the data active = activity change below about -30%; note: % is set by controls: 0 for no effect and ±100 for the full control effect
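Antagonism measured as reduced calcium response to an EC80 dopamine addition following 180 s compound pre-read; cells were inducible HEK293 Trex D1 plated overnight at 30 C, read kinetically at 1 cycle/sec.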
D1 ag – agonists of human D1 dopamine receptor | HEK293 T-REx D1 cells, calcium flux, agonist mode | AID 504660 | P21728 | hit rate 1% among 360,000 | activation, % at 2 µM; note: 0% is about no effect
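Inducible HEK293 T-REx D1 cells, force-coupled to calcium signalling, were plated at 4000 cells/well with tetracycline and held overnight at 30 C. After no-wash calcium dye loading, compound-evoked calcium rise over 180 s flagged agonists.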
An asterisk follows results filed as active; . = no result given; ! = not active in a repeat. Cut-off read from the data, not from the text of the source, unless noted: active = activation above about 30%; inactive = the rest.

SMILES | TRHR ag | TRHR PAM | D1 potentiator | D1 antag | D1 ag
O=C(NC1(C(F)(F)F)C(=O)Nc2c1c(=O)[nH]c(=O)n2CCc1ccccc1)c1ccc(Cl)cc1 (stereo not given) | 0.4 | -7.9 | 1.6 | -9.7 | 5.1
O=C(Nc1ccncc1)C1CCCN(S(=O)(=O)c2cccc3cccnc23)C1 (stereo not given) | 0.2 | 17.8 | -3.6 | -14.7 | -1.0
O=C(CSc1nnc(CNC(=O)c2ccccc2)o1)c1ccc(Cl)cc1 | 0.0 | 5.8 | -6.8 | -43.2* | 12.6
CCOC(=O)c1[nH]cnc1C(=O)NC1CCN(C(=O)OC(C)(C)C)CC1 | 0.2 | 0.0 | 2.2 | . | -2.2
O=C(O)c1ccc(Nc2nc3ccccc3n3cnnc23)cc1 | -0.1 | -1.5 | -1.8 | -5.2 | -0.5
CCOCCn1c(SCc2ccc(C)cc2)nc2c1c(=O)[nH]c(=O)n2C | -1.3 | 20.7 | -9.7 | -38.0* | -1.2
C1=CC(c2cc3ccccc3o2)OC(CCc2ccccc2)C1 (stereo not given) | 0.2 | 0.9 | 2.7 | 20.5 | 7.5
Cc1oc(-c2ccc(Cl)cc2)nc1Cn1c(=O)cc(-c2ccccc2)c2c(C)nn(C)c21 | 1.0 | 4.5 | -5.5 | -2.2 | 4.4
CC(=O)c1cc(F)c(N2CCN(C(=O)c3ccco3)CC2)cc1C | -0.4 | 0.5 | -6.2 | -31.7* | 22.2
Cc1ccc(/C=C2\SC(=S)N(CCC(=O)NCCCN3CCOCC3)C2=O)cc1 | -1.1 | -1.6 | . | -6.1 | 12.1
Cc1ccc(N(CC(=O)NCCc2ccc(Cl)cc2)S(=O)(=O)c2c(C)noc2C)cc1 | 0.0 | -10.7 | 4.0 | -33.5*! | 8.3
COc1ccc(N(CC(=O)NC2CCCCC2)C(=O)CCC(=O)Nc2nc(C)cs2)cc1 | 1.2 | -1.3 | 5.0 | 21.4 | 5.6
C/C(=N\NC(=O)c1cc(-c2ccc(Br)s2)[nH]n1)c1ccncc1 | -0.3 | 0.0 | -1.2 | -0.2 | 2.7
COc1ccc(C)cc1NC(=O)CN1CCN(C/C=C/c2ccccc2)CC1 | -0.9 | 3.3 | -7.2 | 4.6 | 38.0*
O=C(c1cccc(F)c1)N1CCCc2ccccc21 | -0.7 | -14.8 | -0.7 | -1.8 | 0.0
CCOC(=O)C1=C(N)n2c(s/c(=C/c3ccco3)c2=O)=C(C(=O)OC)C1c1ccco1 (stereo not given) | 2.9 | -4.0 | 2.5 | -1.0 | 50.3*
CN(C)c1ccc(/C=C2\SC(=S)N(Nc3ncc(C(F)(F)F)cc3Cl)C2=O)cc1 | 79.8* | 27.3 | -12.9 | -62.9* | 168.1*
Cc1ccc(NS(=O)(=O)c2ccc(C(=O)OCC(=O)Nc3cc(C)on3)cc2)cc1 | 1.1 | -0.3 | 0.1 | -6.1 | 44.3*
C=CCNC(=O)COC(=O)c1ccc(Sc2nncn2C)c([N+](=O)[O-])c1 | 0.4 | 4.7 | 2.2 | -32.1* | 0.1
Cc1cc(C)c(C#N)c(SCc2ccccc2[N+](=O)[O-])n1 | -0.1 | 3.8 | -10.7 | -8.2 | 2.7
CN(C)CCCN(C(=O)c1ccc(C(=O)c2ccccc2)cc1)c1nc2ccc(F)cc2s1 | -0.8 | 9.6 | -10.1 | -32.9* | 69.7*
CCC1Oc2ccccc2N(CC(=O)NCCCN2CCN(c3ccc(OC)cc3)CC2)C1=O (stereo not given) | 0.1 | 0.5 | -6.1 | -90.0* | 5.7
CC(=O)c1cccc(NC(=O)c2cc(-c3ccncc3)nc3ccccc23)c1 | 0.6 | 0.6 | 2.9 | 18.2 | 0.4
COc1ccc(Cn2c(CCC(=O)Nc3ccccc3)nc3cccnc32)cc1 | -0.8 | -2.7 | -5.9 | 9.5 | 0.8
COc1ccccc1CN(C)c1ccc(S(=O)(=O)N2CCN(C)CC2)cn1 | -0.2 | 0.4 | -4.8 | -0.8 | -0.5
SMILES | TRHR ag | TRHR PAM | D1 potentiator | D1 antag | D1 ag
CCCCc1nn2c(=O)cc(COC(=O)c3ccccc3NC(=O)c3ccccc3OC)nc2s1 | 0.3 | 1.0 | 2.9 | 4.1 | -1.6
Cc1cccc(C(=O)Nc2cc3c(cc2C)n(C)c(=O)n3C)c1 | -0.2 | 0.8 | -0.5 | 10.2 | -0.8
CC(Oc1ccccc1)C(=O)OCC(=O)Nc1sccc1C(N)=O (stereo not given) | 0.0 | -1.1 | -2.8 | -34.2* | 13.5
CCOC(=O)c1c(C)c(-c2ccccc2)n(CC(=O)Nc2cc(C)cc(C)c2)c1C | 0.3 | 5.5 | 5.0 | 14.0 | 5.0
Cc1ccc(CNC(=O)/C=C/c2c(Cl)cccc2Cl)cc1 | 0.7 | 1.3 | -1.6 | -36.2* | 6.4
COc1ccccc1C(=O)NNC1=C(C(=O)C(F)(F)F)CCC1 | 0.6 | 1.1 | -1.0 | -8.7 | -1.5
COc1cc(NC(=O)CSc2nc3[nH]ncc3c(=O)n2-c2ccccc2C)cc(OC)c1OC | -0.1 | -2.3 | 0.8 | 6.4 | 9.3
CCc1cc(OCCCCNCc2ccccc2)ccc1Cl | -0.4 | -4.8 | 8.8 | -1.3 | 51.1*
CC(C)Cc1csc(NC(=O)c2ccc(Cl)cc2)c1C(=O)O | -0.3 | -7.1 | -3.8 | -31.3* | 16.7
CC(=O)Nc1ccc(NC(=O)C2CCN(c3c(NC(C)=O)c(C)nn3-c3ccccc3)CC2)cc1 | -0.2 | -2.5 | -0.7 | -35.7* | 3.1
CC(=O)c1cc(F)c(N2CCN(C(=O)COc3ccc(F)cc3)CC2)cc1C | -0.1 | -1.8 | -7.2 | -32.9* | 6.6
CCOc1ccc(-c2c(C(=O)N/N=C/c3ccc(C)o3)nnn2-c2nonc2N)cc1 | 0.1 | 9.1 | -0.8 | -8.5 | -0.4
c1ccc(Nc2nc3ccccc3n3cnnc23)cc1 | -0.6 | 34.2* | -0.5 | 11.7 | -0.2
O=C(NCCN1CCN(c2cccc(Cl)c2)CC1)c1ccc(CSc2nc3ccncc3[nH]2)cc1 | 1.1 | 0.7 | -13.6 | -48.4* | 1.8
O=S(=O)(NC1CCCC1)c1cccc(-c2nnc(-c3ccccc3)o2)c1 | -1.7 | 13.1 | 4.3 | -12.1 | 8.6
Cc1onc(-c2ccccc2)c1C(=O)NC(=S)NNC(=O)c1ccccc1O | 19.3 | 8.1 | -0.9 | 3.0 | 143.1*
Cc1nc(Nc2ccccc2)sc1C(=O)c1ccccc1 | 1.4 | -2.7 | -1.5 | -32.6* | 12.8
Cc1c(NC(=O)Nc2cccc(C(F)(F)F)c2)sc2nc3n(c(=O)c12)CCC(C)CC3 (stereo not given) | -0.1 | -2.7 | -4.8 | -9.8 | -0.3
N#CCc1ccc(NS(=O)(=O)c2ccc(C3CCCCC3)cc2)cc1 | 1.1 | -1.8 | -5.8 | -7.5 | 27.6
Cc1ccc(NC(=O)CCn2c(=O)c3cccn3c3ccccc32)cc1C | 0.4 | 2.2 | 2.8 | -36.7*! | 2.6
CCCOc1cccc(C(=O)N2CCCCC2CCN2CCCCC2)c1 (stereo not given) | -1.2 | -0.4 | -1.3 | -10.3 | 4.8
Cc1cc(C)c(NC(=O)Cn2c(=O)n(-c3cccc(C(F)(F)F)c3)c(=O)c3c(C)c(C)sc32)c(C)c1 | -0.2 | 6.3 | 0.9 | 0.9 | 2.6
CCOC(=O)CSC1=Nc2ccccc2C2=NC(CCC(=O)NCc3ccc(OC)cc3)C(=O)N12 (stereo not given) | -0.6 | 1.2 | 1.1 | -19.7 | 1.3

Screens as filed in PubChem BioAssay.
